Results filed as inconclusive are left out. Calls of active or inactive are those of the source. The call rests on the fitted dose curve; in most records, active means well fitted inhibition curve with a large enough effect; inconclusive means small, poorly fitted or top-dose-only effect; inactive means flat fitted curve, though single readings scatter.
Each compound was assayed against Luciferin 4-monooxygenase (Photinus pyralis) (UniProt P08659) (assay: FLuc inhibitory activity for the follow-up compounds in a biochemical assay with 1mM ATP). Conditions: purified P. pyralis luciferase, luminescence; series mostly up to 57.5 µM; activity change, negative = inhibition: at the top concentration.
Luciferin 4-monooxygenase (Photinus pyralis), sequence (P08659 whole entry, looked up): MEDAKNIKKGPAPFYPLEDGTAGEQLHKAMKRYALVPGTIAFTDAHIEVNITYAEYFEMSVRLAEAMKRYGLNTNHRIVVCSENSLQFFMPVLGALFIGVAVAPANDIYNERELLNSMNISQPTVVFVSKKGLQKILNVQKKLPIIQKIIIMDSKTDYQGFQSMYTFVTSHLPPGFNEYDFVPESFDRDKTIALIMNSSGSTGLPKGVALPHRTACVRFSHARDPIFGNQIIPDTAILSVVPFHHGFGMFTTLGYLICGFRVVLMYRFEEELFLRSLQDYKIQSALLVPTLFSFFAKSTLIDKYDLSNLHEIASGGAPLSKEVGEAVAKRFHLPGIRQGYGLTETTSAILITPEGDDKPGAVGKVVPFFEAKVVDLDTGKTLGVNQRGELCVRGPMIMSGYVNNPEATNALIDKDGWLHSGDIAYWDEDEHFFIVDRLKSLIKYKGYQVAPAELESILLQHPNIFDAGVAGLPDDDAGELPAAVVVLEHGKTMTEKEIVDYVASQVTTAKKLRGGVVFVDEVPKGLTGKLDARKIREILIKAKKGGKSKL
Text: NCGC Assay Overview: Firefly (Photinus pyralis) luciferase is one of the most commonly used transcriptional reporters. It is considered one of the more dynamically responsive reporters - that is, responsive to changes in reporter transcription - as it requires no post-translational modifications and is enzymatically active directly after protein synthesis (Wood, 1998). With no endogenous expression in mammalian cells and without the requirement of external excitation, it offers very little background signal, thus generally providing excellent signal to background for most assays. Previous profiling work to determine the prevalence of compounds that affect FLuc enzymatic activity (PubChem AID 411) identified that ~3% of the MLSMR library (then at ~72K) inhibited FLuc. […] Of the compounds identified in this profile that inhibited FLuc, 151 compounds were selected for further analysis, in an effort to better understand their mode of inhibiting FLuc. The assay described here was to determine the activity of the compounds in a FLuc assay that contained a KM concentration of D-luciferin and a high concentration (1mM) of ATP.
NCGC Assay Protocol Summary: Reagents: 50mM Tris acetate, pH 7.5; 10mM Mg acetate; 10uM D-luciferin (Sigma #L9504); 1mM ATP; 0.01% Tween-20; 0.05% BSA; 10nM P. pyralis luciferase (Sigma #L9506) Control compounds used were two known firefly luciferase inhibitors (3-(5-(3-chlorophenyl)-1,2,4-oxadiazol-3-yl)benzoic acid and 5-(2-fluorophenyl)-3-phenyl-1,2,4-oxadiazole), and DMSO. Three microliters containing firefly luciferase substrates in buffer (final concentrations: 50mM Tris acetate, pH 7.5, 10mM Mg acetate, 0.01% Tween-20, 0.05% BSA, 10uM D-luciferin, 1mM ATP) are dispensed into each well of a Greiner white, solid-bottom 1536-well format plate using a flying reagent dispenser (FRD). These assay plates were then treated with 23nL of compound or DMSO using a Kalypsys pin tool, which allows for delivery of a 12-point intraplate titration of each compound to the assay plate (quantitative HTS), with a final compound concentrations ranging from approximately ~60uM to 0.3nM. One microliter of firefly luciferase in […] Tris-acetate buffer was then delivered by FRD to each well for a final enzyme concentration of 10nM. Luciferase activity was then measured using a ViewLux CCD imager (PerkinElmer), with an average exposure time of 2-30 seconds (2X binning, medium/high gain).

| Structure (SMILES) | Potency | activity change, negative = inhibition |
| --- | --- | --- |
| Nc1ccccc1C(=O)Nc1cccc(C(=O)O)c1 | 3.66 µM (active) |  |
| O=C(Nc1ccccc1C(=O)O)c1ccc(NC(=O)C2CC2)cc1 | 3.66 µM (active) |  |
| COc1cc(OC)cc(C(=O)Nc2ccccc2-c2nc3ccccc3s2)c1 |  | 5.57% (inactive) |
| COc1ccc2nc(NC(=O)CCc3nc(-c4ccccc4F)no3)sc2c1 |  | -4.54% (inactive) |
| O=C(Nc1ccccc1C(=O)O)c1cccc(NC(=O)c2ccccc2Br)c1 | 36.6 µM (active) |  |
| C/C(=N\NC(=O)c1ccccc1NC(=O)c1ccc(Cl)cc1)c1ccncc1 | 0.146 µM (active) |  |
| COc1ccc2nc(NC(=O)Cc3cccs3)sc2c1 | 4.11 µM (active) |  |
| Cc1ccc2nc(-c3ccc(N)cc3)sc2c1 | 0.0231 µM (active) |  |
| Cc1ccc2sc(-c3ccc(N)cc3)nc2c1 | 0.0366 µM (active) |  |
| Nc1ccc(C(=O)Nc2ccccc2C(=O)O)cc1 | 14.6 µM (active) |  |
| Cc1ccc(C(=O)Nc2ccc(C(=O)O)cc2)cc1S(=O)(=O)Nc1ccccc1 |  | 3.68% (inactive) |
| COc1ccc(C(=O)Nc2ccccc2-c2nc3ccccc3s2)c(OC)c1 |  | 4.69% (inactive) |
| CCCOc1cccc(C(=O)Nc2ccc(-c3nc4ccccc4s3)c(Cl)c2)c1 |  | 2.04% (inactive) |
| O=C(O)c1ccc(NC(=O)c2cccc(C(=O)Nc3ccc(C(=O)O)cc3)c2)cc1 |  | 0.635% (inactive) |
| COc1ccc(C(=O)Nc2ccccc2C(=O)Nc2ccccc2C(=O)O)cc1 | 4.61 µM (active) |  |
| CC(C)(C)NC(=O)c1ccccc1-c1nc2ccccc2s1 |  | -11.8% (inactive) |
| CCOc1ccc2nc(NC(=O)c3ccoc3C)sc2c1 | 0.13 µM (active) |  |
| c1ccc2sc(-c3ccc4c(c3)OCO4)nc2c1 | 0.0919 µM (active) |  |
| Cc1ccc(C(=O)Nc2ccc(C(=O)O)cc2)cc1S(=O)(=O)NCc1ccccc1 |  | 8.97% (inactive) |
| O=C(O)c1cccc(NC(=O)c2cccc(S(=O)(=O)N3CCc4ccccc43)c2)c1 | 18.3 µM (active) |  |

| Structure (SMILES) | Potency | activity change, negative = inhibition |
| --- | --- | --- |
| Nc1ccc(-c2nc3cc(N)ccc3s2)cc1 | 0.259 µM (active) |  |
| Cc1ccc(NS(=O)(=O)c2ccc(Cl)c(C(=O)Nc3cccc(C(=O)O)c3)c2)cc1 |  | -8.69% (inactive) |
| COc1ccc(CC(=O)Nc2ccc(-c3nc4ccccc4s3)c(C)c2)cc1 | 18.3 µM (active) |  |
| NC(=O)Cc1ccc2sc(-c3ccccc3)nc2c1 | 1.16 µM (active) |  |
| CC(C)c1ccc(C(=O)Nc2ccc(-c3nc4ccccc4s3)c(Cl)c2)cc1 |  | -15.3% (inactive) |
| COc1ccc(-c2cccc(C(=O)Nc3cccc(C(=O)O)c3)c2)cc1 | 5.8 µM (active) |  |
| COc1ccc2nc(NC(=O)c3ccc([N+](=O)[O-])o3)sc2c1 | 3.26 µM (active) |  |
| CCOc1ccc2nc(NC(=O)c3cc([N+](=O)[O-])ccc3N3CCOCC3)sc2c1 |  | 0% (inactive) |
| Nc1cccc(-c2nc3ccc(N)cc3s2)c1 | 0.116 µM (active) |  |
| CN(C)c1cccc(C(=O)Nc2ccc(-c3nc4ccccc4s3)cc2)c1 | 0.819 µM (active) |  |
| CC(C)CC(=O)Nc1cccc(C(=O)Nc2ccccc2C(=O)O)c1 | 18.3 µM (active) |  |
| O=C(Nc1ccccc1C(=O)O)c1cccc(C(=O)Nc2ccccc2C(=O)O)c1 | 11.6 µM (active) |  |
| COc1ccc2nc(NC(=O)CCc3ccc(OC)c(OC)c3)sc2c1 |  | 5.86% (inactive) |
| O=C(O)c1cccc(NC(=O)c2ccc(COc3ccc(Cl)cc3)cc2)c1 | 3.66 µM (active) |  |
| O=C(Nc1ccc(-c2nc3ccccc3s2)cc1)C1=COCCO1 | 0.0183 µM (active) |  |
| O=C(O)c1cccc(NC(=O)c2cccc(NC(=O)C3CCCO3)c2)c1 (stereo not given) | 4.11 µM (active) |  |
| Cc1ccc(S(=O)(=O)N2CCN(C(=O)c3ccccc3-c3nc4ccccc4s3)CC2)c(C)c1 |  | -5.52% (inactive) |
| O=C(Nc1ccccc1C(=O)O)c1cccc(NC(=O)c2ccc(Br)o2)c1 | 32.6 µM (active) |  |
| CCOc1ccc2nc(NC(=O)Cc3cccs3)sc2c1 | 3.66 µM (active) |  |
| O=C(O)c1ccc(NC(=O)c2ccccc2NC(=O)c2ccccc2Br)cc1 |  | -3.88% (inactive) |
